aSyn UTR act: Activators via SNCA 5'UTR binding, MLPCN; alpha-synuclein 5'UTR reporter, activators screen; activity score, % (tested at 7.5 µM), hits read low; hit rate 7.1% among 300,000; in the data active = activity score below about -60%
* hit, by the source's call. These entries were drawn from the full list.

Cc1ccc2nc(-c3ccc(NS(=O)(=O)c4ccc(F)c(F)c4)cc3)sc2c1 was read as aSyn UTR act -124*.
Screening Cc1ccc(C)c(NC(=O)c2cc(-c3cc(C)c(C)cc3O)n[nH]2)c1 returned aSyn UTR act -233*.
Screening Cc1nc(C(C)NC(=O)c2cc(COc3ccc(C)c(C)c3)on2)c(C)s1 (configuration not stated) returned aSyn UTR act -82*.
COc1ccccc1-c1cnn2c(NCc3ccccc3)cc(C)nc12 was read as aSyn UTR act -75*.
CC1CCN(C(C(=O)NC2CCCCC2)c2cc3c(cc2[N+](=O)[O-])OCO3)CC1 (configuration not stated) was read as aSyn UTR act -102*.
`COc1ccc(-c2cc3nc4n(c(=O)c3s2)CCC4)cc1` gave aSyn UTR act 59.
`COc1ccc2nc(NC(=O)CSc3nc(SC)ns3)sc2c1` gave aSyn UTR act -110*.
Screening Cc1ccc(/C=C2\SC(=S)N(CCCC(=O)NNC(=O)c3ccccc3O)C2=O)cc1 returned aSyn UTR act 107.
Screening COc1cc2c(cc1NCc1ccccn1)oc1ccccc12 returned aSyn UTR act -154*.
`O=C(/C=C/c1cccc(Oc2ccccc2)c1)N1CCOCC1` gave aSyn UTR act -95*.
For O=C(Nc1ccccc1)c1ccc(C(=O)Nc2ccccc2)nc1 the results were aSyn UTR act -182*.
For N/C(=N\OC(=O)/C=C/c1ccccc1)c1ccccn1 the results were aSyn UTR act -99*.
For Cc1ccc(OCC(=O)Nc2ccccc2F)cc1C the results were aSyn UTR act -178*.
`CC(=O)Nc1nc(-c2ccc3c(c2)CC(C)N3C(=O)C2CC2)c(C)s1` (configuration not stated) gave aSyn UTR act -295*.
CN1C(=O)C2(Oc3ccccc3C3CC(c4ccccc4)=NN32)c2ccccc21 (configuration not stated) was read as aSyn UTR act -164*.
`O=C(Nc1cccnc1Cl)c1cc2ccccc2o1` gave aSyn UTR act -166*.
`COc1ccc(CC(=O)Nc2cccc(-c3nnc(-c4cccc(C)c4)o3)c2)cc1OC` gave aSyn UTR act -187*.
COc1ccc(N)cc1-n1c(C)ccc1C was read as aSyn UTR act -118*.
Screening Cc1nn(Cc2c(F)c(F)c(F)c(F)c2F)c(C)c1NC(=O)c1cccc(COc2ccccc2Cl)c1 returned aSyn UTR act -97*.
COc1ccc(-c2nsc3c(N4CCN(C(=O)c5ccco5)CC4)ncnc23)cc1 was read as aSyn UTR act -64*.
For Oc1cccc2c3c(oc12)CCCC3 the results were aSyn UTR act 52.
COc1ccc(C2CC2/C(=N/O)c2ccccn2)cc1 (configuration not stated) was read as aSyn UTR act -86*.
For O=C(Nc1ccccc1)NN(C(=O)CCl)c1ccccc1 the results were aSyn UTR act -125*.
O=C(NCCc1ccccc1)c1ccc(NS(=O)(=O)c2ccc3[nH]c(=O)[nH]c3c2)cc1 was read as aSyn UTR act -72*.
`Cc1cccc(-n2c(N)c(C(=O)NCCN3CCOCC3)c3nc4ccccc4nc32)c1` gave aSyn UTR act -83*.
`CCCn1nc(NC(=O)COC)c2cc3cc(C)ccc3nc21` gave aSyn UTR act -96*.
Cc1nc2ccccc2c(=O)n1/N=C/c1cccs1 was read as aSyn UTR act -79*.
`Cc1ccc(O)c(NC(=O)c2cc(-c3cccs3)on2)c1` gave aSyn UTR act -231*.
Screening CCCC(=O)Nc1ccc(-c2nc3cc(C)c(C)cc3o2)c(O)c1 returned aSyn UTR act -129*.
`O=C(Nc1ccccc1)N1CCCC2CCCCC21` (configuration not stated) gave aSyn UTR act -125*.
Screening Cc1ccc(NC(=O)c2ccc3snnc3c2)cc1 returned aSyn UTR act -226*.
`CCC(=O)Nc1ccc(NC(=O)C23CC4CC(CC(C4)C2)C3)cn1` gave aSyn UTR act -94*.
`CSc1nc2sc(-c3ccccc3)cc2c(=O)n1N` gave aSyn UTR act -74*.
`CC1SCC(NC(=O)c2ccccc2Cl)CS1` (configuration not stated) gave aSyn UTR act -102*.
Screening O=c1cccc2c1c1cc[nH]c3ccc(=O)n2c31 returned aSyn UTR act 79.
C/C(=N\Nc1cccc(Cl)c1)c1ccncc1 was read as aSyn UTR act -117*.
Screening CC1CCN(c2ccc(NC(=O)c3cccnc3)cc2)CC1 returned aSyn UTR act -149*.
O=C(Nc1ccccc1N1CCOCC1)c1ccc2ccccc2n1 was read as aSyn UTR act -118*.
For N#C/C(=C(/O)CSc1ccccn1)c1nc2ccccc2s1 the results were aSyn UTR act -62*.
`CC1CCC/C(=C(\C#N)c2nc(-c3cc4ccccc4oc3=O)cs2)C1` (configuration not stated) gave aSyn UTR act -122*.
For Clc1ccc(-c2ccc(SCc3ccccn3)nn2)cc1 the results were aSyn UTR act -141*.
`Cc1nc2cc3ccccc3cc2c(=O)[nH]1` gave aSyn UTR act -112*.
For O=C(Nc1cccc(-c2cnc3ccccc3n2)c1)c1cccc(NC(=O)c2ccco2)c1 the results were aSyn UTR act -95*.
For CC(=O)Nc1nc(COc2ccccc2)cs1 the results were aSyn UTR act -137*.
O=C(Nc1cccc(F)c1)c1ccc2c(c1)OCCO2 was read as aSyn UTR act -111*.
`c1ccc2[nH]c(NCc3ccc4c(c3)OCO4)nc2c1` gave aSyn UTR act -180*.
N#Cc1c(/N=C/c2cccs2)sc2c1CCC2 was read as aSyn UTR act -88*.
For CCCc1cc(=O)oc2cc(OCC(=O)Nc3ccccn3)ccc12 the results were aSyn UTR act -92*.
For O=C1CC(c2ccc3c(c2)OCO3)Sc2nc3ccccc3n21 (configuration not stated) the results were aSyn UTR act -160*.
`O=C(Nc1nc2c(Cl)cccc2s1)c1ccc([N+](=O)[O-])o1` gave aSyn UTR act -80*.
Cc1ccc2nc(-c3ccc(SCC(=O)N4CCc5ccccc54)nc3)[nH]c2c1 was read as aSyn UTR act -388*.
Screening CCc1nc2oc3ccc(C)cc3c(=O)c2cc1C(=O)OC returned aSyn UTR act -201*.
For COc1cccc2sc3ccc(NCc4ccc5c(c4)OCO5)cc3c(=O)c12 the results were aSyn UTR act -63*.
Screening CCOc1cc(/C=C2\CCC/C(=C\c3cc(Cl)c(O)c(OCC)c3)C2=O)cc(Cl)c1O returned aSyn UTR act -329*.
`COc1ccc(-n2c(C)nn(CCOc3ccccc3)c2=O)cc1` gave aSyn UTR act -90*.
For C=CCn1c(-c2ccc(OC)cc2)nc2ccccc21 the results were aSyn UTR act -73*.
`c1ccc(Nc2ccnc(Nc3ccccc3)n2)cc1` gave aSyn UTR act -100*.
Cc1ccc2nc3c(cc(C(N)=S)c(=N)n3CCCOC(C)C)c(=O)n2c1 was read as aSyn UTR act -64*.
`C/C(=N\NC(=O)c1nnn(-c2nonc2N)c1CN(C)c1ccccc1)c1ccccn1` gave aSyn UTR act 88.
Screening O=S(=O)(Cc1cc(-c2ccccc2)no1)c1ccccc1 returned aSyn UTR act -77*.
S=C(NCCc1ccccc1)NCc1cccs1 was read as aSyn UTR act -74*.
Screening CCOC(=O)c1ccc(-c2ccc3c(c2)CCC3)nc1C returned aSyn UTR act -99*.
O=c1c2ccccc2nc2c3ccccc3c(NCc3ccco3)nn12 was read as aSyn UTR act -82*.
NCCCn1c(C(=O)c2cc(Cl)c(N)c(Cl)c2)c2ccc([N+](=O)[O-])cc2[n+]1[O-] was read as aSyn UTR act 100.
